Records with an inconclusive call do not appear. Where a call stands in place of a potency, no number is given. Calls of active or inactive are those of the source. Calls come from the whole dose curve; as a rule, active = well fitted inhibition curve with a large enough effect; inconclusive = small, poorly fitted or top-dose-only effect; inactive = flat fitted curve, though single readings scatter.
Potency is the fitted concentration of half-maximal effect.

The experiment deals with MCC-26. Kind of experiment: qHTS assay to identify novel small-molecules to repurpose for Merkel cell carcinoma treatment (AID 1296009). Note: nearly all actives have a fitted effect of over 60% in size. The conditions noted are these: MCC and control cell lines, CellTiter-Glo viability, 72 h; series mostly up to 46 µM. An excerpt: MCC is a rare and aggressive neuroendocrine skin cancer with limited treatment options. Approximately 80% of MCCs have the Merkel cell polyomavirus (MCPyV) DNA integrated into the host genome (virus-positive: VP-MCC) and viral oncogenes drive oncogenesis. The remaining MCCs are virus-negative (VN-MCC) and are caused by UV mutagenesis. To identify novel treatments for VP-MCC and/or VN-MCC we screened three VP-MCC cell lines (WAGA, MKL-1, MKL-2), three VN-MCC cell lines (MCC-13, MCC-26, UISO), and four immortalized, non-transformed control cell lines (HaCaT, HEK293T, CRL7250, NIH-3T3) against ~2,400 compounds in the NCGC Pharmaceutical Collection (NPC) and ~1,900 compounds in the Mechanism Interrogation PlatE (MiPE). Using cell viability as a readout (CellTiter-Glo assay) we found both overlapping and distinct drugs that can be repurposed for the treatment of VP-MCC and VN-MCC.
A high-throughput screen was conducted in 1536-well white flat bottom plates (Corning) on a Kalypsys robotic system. Cell lines WAGA, MKL-1, MKL-2, MCC-13, MCC-26, UISO, HaCaT, HEK293T, CRL7250, and NIH-3T3 were screened against 2 small molecule annotated drug libraries NPC and MIPE in dose response (8 and 11 pt. respectively) measuring cell viability after 72 hours of incubation. […] A 1,536 pintool (Kalypsys) was used to transfer 23 nL of compound in DMSO to the 1,536-well assay plates. After 72 hr incubation at 37 degree celsius, 2.5 uL of CellTiter-Glo (Promega) was dispensed into each well using a BiorapTR. Plates were incubated at room temperature for 10 min, transferred to a ViewLux (PerkinElmer) and the luminescence was recorded using an exposure time of 2 seconds. Relative luminescence units (RLUs) were normalized to in-plate controls (no cells as a positive (cytotoxicity) control, DMSO as negative control) and the normalized data was processed using NCATS in-house software.
(In general: Quantitative high-throughput screening tests each substance at several concentrations.)
For the compound `CO/N=C(/C(=O)N[C@@H]1C(=O)N2C(C(=O)OCOC(=O)C(C)(C)C)=C(C)CS[C@H]12)c1csc(N)n1`, the Potency result is “inactive”. In the case of `CN(C)CCOC(c1ccccc1)c1ccc(Br)cc1` (stereo not given) it was “inactive”. `Cc1ccccc1C(=O)N1CC/C(=N\OS(=O)(=O)O)c2ccc(Cl)cc21`: the Potency entry was “inactive”. On to `Nc1c[n+](N2CCOCC2)no1`, for which the Potency result is “inactive”.

On to `COC(=O)/C=C(/C)N`, for which the Potency result is “inactive”. As for `CC(=O)OCC(=O)[C@@]1(O)CCC2C3CCC4=CC(=O)CC[C@]4(C)C3[C@@H](O)C[C@@]21C` (stereo not given in full), the Potency result was “inactive”.

As to `C=C(C)C(=O)OCC(O)CO` (stereo not given), the Potency result was “inactive”. Take `C/C(=C1\CCOC(=O)S1)N(C=O)Cc1cnc(C)nc1N`: the Potency entry is “inactive”. With `CCN(CC)CC(=O)OCC(=O)[C@@]1(O)CC[C@H]2[C@@H]3CCC4=CC(=O)CC[C@]4(C)[C@H]3[C@@H](O)C[C@@]21C`, the Potency entry was “inactive”.

Take `CCS(=O)(=O)c1ccc(OC)c(C(=O)OC)c1`: the Potency entry was “inactive”. In the case of `CC(C)(C)C(=O)OCOC(=O)C1N2C(=O)CC2S(=O)(=O)C1(C)C` (stereo not given) it was “inactive”; in that of `CCCCCCCCCCCC[N+](C)(C)Cc1ccccc1`, 23.7 µM (active). For `COc1ccc(OC(=O)N(CC(=O)O)Cc2ccc(OCCc3nc(-c4ccccc4)oc3C)cc2)cc1`, the Potency entry was “inactive”.

In the case of `CN(C)CCCOC1(Cc2ccccc2)CCCCCC1`, the Potency result is “inactive”. For `CCCCCC[C@@H](CCC)C(=O)O`, the Potency entry is “inactive”. Regarding `CSc1ccc(/C=C2/C(C)=C(CC(=O)O)c3cc(F)ccc32)cc1`, the Potency result is “inactive”. `O=C(O)[C@@H](O)[C@H](O)[C@H](O)[C@@H](O)C(=O)O`: the Potency entry is “inactive”. In the case of `CCOC(=O)[C@H](CCc1ccccc1)N[C@@H](C)C(=O)N(CC(=O)O)C1Cc2ccccc2C1` it was “inactive”; in that of `CN1N=C(C(N)=O)CCC1=O`, “inactive”. Consider `COc1cc(OC)nc(O[C@H](C(=O)O)C(OC)(c2ccccc2)c2ccccc2)n1`, for which the Potency result is “inactive”. Take `O=C(c1ccco1)N1CCNCC1`: the Potency result was “inactive”. With `[O-][n+]1cccc(/C(Cl)=N/OC[C@@H](O)CN2CCCCC2)c1` the entry was “inactive”; with `COc1cc(C(=O)OC(COCCC(C)C)CN2CCOCC2)cc(OC)c1OC` (stereo not given), “inactive”; with `CCc1cc(S(=O)(=O)O)c2cc(C(C)C)cccc1-2`, “inactive”. For the compound `COc1ccc2c(c1)c(CC(=O)OC/C=C(\C)CC/C=C(\C)CCC=C(C)C)c(C)n2C(=O)c1ccc(Cl)cc1`, the Potency result is “inactive”.

`CC(C)C(=O)Nc1cccc(C2CN3CCSC3=N2)c1` (stereo not given): the Potency result is “inactive”. On to `C[C@@H]1C[C@H]2[C@@H]3CCC4=CC(=O)C=C[C@]4(C)[C@@]3(F)[C@@H](O)C[C@]2(C)[C@@]1(O)C(=O)COC(=O)c1ccncc1`, for which the Potency entry was “inactive”. `CC(C)(C)C(O)/C=C/c1ccc2c(c1)OCO2` (stereo not given): the Potency entry was “inactive”. Turning to `COc1ccc2c(c1)CCCC2=O`, the Potency entry is “inactive”. Consider `COCCc1ccccn1`, for which the Potency entry is “inactive”.

As to `O=[N+]([O-])c1cncn1CCN1CCOCC1`, the Potency entry was “inactive”. Consider `CC(=O)[C@@]1(O)CC[C@H]2[C@@H]3C[C@H](C)C4=CC(=O)CC[C@]4(C)[C@H]3CC[C@@]21C`, for which the Potency entry was “inactive”. In the case of `CC(=O)OC/C=C(C)/C=C/C=C(C)/C=C/C1=C(C)CCCC1(C)C`, the Potency result was “inactive”. On to `Nc1ccc(C(=O)OCC(O)CO)cc1` (stereo not given), for which the Potency result is “inactive”.

As to `OCc1cccnc1`, the Potency entry was “inactive”.

In the case of `O=S(=O)(O)c1ccc2nc(-c3ccccc3)[nH]c2c1`, the Potency entry was “inactive”. For `CO[C@@H]1[C@@H](O[C@@H]2O[C@H](C)[C@@H](O[C@H]3C[C@@](C)(O)[C@@H](O)[C@H](C)O3)[C@H](N(C)C)[C@H]2O)[C@@H](CC=O)C[C@@H](C)[C@@H](O[C@@H]2CC[C@H](N(C)C)[C@@H](C)O2)/C=C/C=C/C[C@@H](C)OC(=O)C[C@H]1OC(C)=O`, the Potency result is “inactive”.

As for `C=CC[N+]1([C@H]2C[C@H]3[C@@H]4CC[C@H]5C[C@H](OC(C)=O)[C@@H](N6CCCCC6)C[C@]5(C)[C@H]4CC[C@]3(C)[C@H]2OC(=O)CC)CCCCC1`, the Potency result is “inactive”. With `O=C(Oc1ccccc1)c1cccc(C(=O)Oc2ccccc2)c1` the entry was “inactive”; with `CC1(C)O[C@@H]2C[C@H]3[C@@H]4CCC5=CC(=O)C=C[C@]5(C)[C@@]4(F)[C@@H](O)C[C@]3(C)[C@]2(C(=O)CO)O1`, “inactive”.

These data come from PubChem BioAssay (NCATS).
